Reference: publication PMC7862700, “An all-to-all approach to the identification of sequence-specific readers for epigenetic DNA modifications on cytosine”

Tests used:
Assay in all cases: DAPPL (digital affinity profiling via proximity ligation, sequencing); 10 mM Tris-HCl pH 7.5, 50 mM NaCl, 1 mM DTT, 4% glycerol, room temperature, 30 min; GST-TFs on glutathione beads, 16-mer random dsDNA library, 0.1% formaldehyde crosslink after washing; high values mean tight binding
Settings in all cases: protein: recombinant; tags: N-terminal GST; dsDNA, one strand shown
[1] = molecular target: T1, ELK1 (Homo sapiens, UniProt P19419 1-428)
T1 sequence: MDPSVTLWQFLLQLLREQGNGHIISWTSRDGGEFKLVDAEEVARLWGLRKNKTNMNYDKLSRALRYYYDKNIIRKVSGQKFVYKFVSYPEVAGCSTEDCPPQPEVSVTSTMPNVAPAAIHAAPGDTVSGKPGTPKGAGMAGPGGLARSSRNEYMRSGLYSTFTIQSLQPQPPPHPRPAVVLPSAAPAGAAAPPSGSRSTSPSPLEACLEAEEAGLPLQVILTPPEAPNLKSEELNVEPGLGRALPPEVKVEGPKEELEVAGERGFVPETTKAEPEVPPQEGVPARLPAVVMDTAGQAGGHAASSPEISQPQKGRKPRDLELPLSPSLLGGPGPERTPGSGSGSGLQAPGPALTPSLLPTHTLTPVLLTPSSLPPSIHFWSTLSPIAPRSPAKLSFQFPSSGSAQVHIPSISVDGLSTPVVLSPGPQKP
Outline: (§1)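 A tag-only sample was pooled with DNA-barcoded human transcription factors that had been expressed in yeast as GST fusions and captured on glutathione beads. The pools were incubated for 30 min at room temperature with 200 nmole of a random double-stranded 16-mer DNA library in Tris/NaCl/DTT/glycerol buffer, then washed, crosslinked with 0.1% formaldehyde, proximity-ligated (BsaI/T4 ligase, 1 h, 37 °C), PCR-amplified and sequenced on an Illumina NextSeq500. Binding signal is each hexamer's read frequency for a factor divided by its frequency for the tag-only sample.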

[2] = molecular target: T2, GABPA (Homo sapiens, UniProt Q06546 1-454)
T2 sequence: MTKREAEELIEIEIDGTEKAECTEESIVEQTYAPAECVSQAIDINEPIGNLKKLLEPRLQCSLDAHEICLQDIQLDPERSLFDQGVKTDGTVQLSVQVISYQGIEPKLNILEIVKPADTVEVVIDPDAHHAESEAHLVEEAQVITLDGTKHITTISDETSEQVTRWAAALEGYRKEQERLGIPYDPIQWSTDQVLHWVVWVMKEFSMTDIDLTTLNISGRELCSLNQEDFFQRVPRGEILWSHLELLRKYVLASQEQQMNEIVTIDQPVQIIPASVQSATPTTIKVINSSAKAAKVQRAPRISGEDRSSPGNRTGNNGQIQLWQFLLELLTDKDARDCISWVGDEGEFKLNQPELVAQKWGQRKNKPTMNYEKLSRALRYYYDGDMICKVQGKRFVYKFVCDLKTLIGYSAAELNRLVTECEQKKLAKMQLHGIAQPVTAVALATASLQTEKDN
Outline: as §1

[3] = molecular target: T3, ERG (Homo sapiens, UniProt P11308 1-479)
T3 sequence: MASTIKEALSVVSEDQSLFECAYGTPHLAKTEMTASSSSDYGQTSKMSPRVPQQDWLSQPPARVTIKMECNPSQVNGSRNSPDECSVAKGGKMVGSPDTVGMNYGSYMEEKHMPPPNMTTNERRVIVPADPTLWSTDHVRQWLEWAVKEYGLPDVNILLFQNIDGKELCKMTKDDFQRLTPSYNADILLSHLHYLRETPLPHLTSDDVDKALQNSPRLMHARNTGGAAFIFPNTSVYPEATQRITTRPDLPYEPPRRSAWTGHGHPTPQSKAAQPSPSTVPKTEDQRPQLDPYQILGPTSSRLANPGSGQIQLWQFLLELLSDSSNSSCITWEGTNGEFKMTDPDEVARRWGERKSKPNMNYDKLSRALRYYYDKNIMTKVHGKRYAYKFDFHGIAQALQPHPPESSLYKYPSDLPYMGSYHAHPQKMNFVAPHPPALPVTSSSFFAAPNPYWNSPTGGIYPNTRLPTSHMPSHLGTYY
Outline: as §1

[4] = molecular target: ELF1 (Homo sapiens, UniProt P32519 1-619)
Chain of ELF1 (P32519 whole entry): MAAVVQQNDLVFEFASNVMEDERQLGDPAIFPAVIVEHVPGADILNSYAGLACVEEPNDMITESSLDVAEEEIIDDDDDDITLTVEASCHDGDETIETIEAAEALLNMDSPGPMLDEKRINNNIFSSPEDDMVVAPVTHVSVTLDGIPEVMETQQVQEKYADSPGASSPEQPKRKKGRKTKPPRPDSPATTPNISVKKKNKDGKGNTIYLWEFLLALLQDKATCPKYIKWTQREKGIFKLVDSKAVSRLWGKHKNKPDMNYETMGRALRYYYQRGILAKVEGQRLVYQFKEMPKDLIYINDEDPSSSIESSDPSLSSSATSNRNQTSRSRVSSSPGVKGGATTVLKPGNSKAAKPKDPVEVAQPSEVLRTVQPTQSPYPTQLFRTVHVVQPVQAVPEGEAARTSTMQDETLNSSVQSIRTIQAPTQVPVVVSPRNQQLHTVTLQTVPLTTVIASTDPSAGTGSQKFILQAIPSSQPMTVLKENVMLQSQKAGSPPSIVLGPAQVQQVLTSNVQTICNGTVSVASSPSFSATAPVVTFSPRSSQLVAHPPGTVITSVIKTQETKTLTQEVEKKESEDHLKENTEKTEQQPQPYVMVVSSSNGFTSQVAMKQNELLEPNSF
Outline: as §1

[5] = molecular target: T4, EHF (Homo sapiens, UniProt Q9NZC4 1-300)
T4 sequence: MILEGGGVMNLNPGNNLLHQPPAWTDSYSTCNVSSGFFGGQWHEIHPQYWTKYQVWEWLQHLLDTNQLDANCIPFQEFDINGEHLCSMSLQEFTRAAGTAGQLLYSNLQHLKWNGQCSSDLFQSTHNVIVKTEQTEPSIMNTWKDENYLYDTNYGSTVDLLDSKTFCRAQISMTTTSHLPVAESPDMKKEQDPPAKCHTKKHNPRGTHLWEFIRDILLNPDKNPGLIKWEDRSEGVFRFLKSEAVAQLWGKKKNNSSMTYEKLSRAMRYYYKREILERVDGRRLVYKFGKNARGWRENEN
Outline: as §1

[6] = molecular target: SPIB (Homo sapiens, UniProt Q01892 1-262)
Chain of SPIB (Q01892 whole entry): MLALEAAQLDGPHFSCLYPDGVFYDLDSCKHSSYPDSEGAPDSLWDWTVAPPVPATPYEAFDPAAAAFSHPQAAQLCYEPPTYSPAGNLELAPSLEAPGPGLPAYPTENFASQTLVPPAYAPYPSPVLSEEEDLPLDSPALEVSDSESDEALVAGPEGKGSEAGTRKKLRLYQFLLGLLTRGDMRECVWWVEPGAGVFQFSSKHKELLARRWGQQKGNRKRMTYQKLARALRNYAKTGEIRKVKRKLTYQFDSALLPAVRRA
Outline: as §1

[7] = molecular target: T5, FEV (Homo sapiens, UniProt Q99581 1-238)
T5 sequence: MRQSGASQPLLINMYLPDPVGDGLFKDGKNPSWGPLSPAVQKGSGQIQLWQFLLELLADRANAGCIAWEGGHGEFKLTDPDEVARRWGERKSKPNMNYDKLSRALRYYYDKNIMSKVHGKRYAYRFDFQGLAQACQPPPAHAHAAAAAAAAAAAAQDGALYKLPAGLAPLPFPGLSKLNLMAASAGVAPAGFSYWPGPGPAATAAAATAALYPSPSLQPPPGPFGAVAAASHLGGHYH
Outline: as §1

[8] = molecular target: ETV5 (Homo sapiens, UniProt P41161 1-510)
Chain of ETV5 (P41161 whole entry): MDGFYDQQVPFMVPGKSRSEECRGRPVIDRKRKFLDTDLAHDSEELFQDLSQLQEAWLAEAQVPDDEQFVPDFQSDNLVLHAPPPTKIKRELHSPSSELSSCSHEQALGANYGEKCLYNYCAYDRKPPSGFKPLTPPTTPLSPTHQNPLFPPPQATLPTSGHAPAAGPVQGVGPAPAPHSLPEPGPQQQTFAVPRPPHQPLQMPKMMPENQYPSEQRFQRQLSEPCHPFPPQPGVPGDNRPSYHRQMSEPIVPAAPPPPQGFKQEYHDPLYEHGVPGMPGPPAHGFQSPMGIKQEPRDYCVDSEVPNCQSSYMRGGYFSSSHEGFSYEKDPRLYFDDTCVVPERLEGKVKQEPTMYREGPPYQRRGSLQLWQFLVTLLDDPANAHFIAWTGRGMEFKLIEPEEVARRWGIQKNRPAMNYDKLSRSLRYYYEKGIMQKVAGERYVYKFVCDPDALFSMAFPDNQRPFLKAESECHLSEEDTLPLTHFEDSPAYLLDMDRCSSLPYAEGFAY
Outline: as §1

[9] = molecular target: ELF4 (Homo sapiens, UniProt Q99607 1-663)
Chain of ELF4 (Q99607 whole entry): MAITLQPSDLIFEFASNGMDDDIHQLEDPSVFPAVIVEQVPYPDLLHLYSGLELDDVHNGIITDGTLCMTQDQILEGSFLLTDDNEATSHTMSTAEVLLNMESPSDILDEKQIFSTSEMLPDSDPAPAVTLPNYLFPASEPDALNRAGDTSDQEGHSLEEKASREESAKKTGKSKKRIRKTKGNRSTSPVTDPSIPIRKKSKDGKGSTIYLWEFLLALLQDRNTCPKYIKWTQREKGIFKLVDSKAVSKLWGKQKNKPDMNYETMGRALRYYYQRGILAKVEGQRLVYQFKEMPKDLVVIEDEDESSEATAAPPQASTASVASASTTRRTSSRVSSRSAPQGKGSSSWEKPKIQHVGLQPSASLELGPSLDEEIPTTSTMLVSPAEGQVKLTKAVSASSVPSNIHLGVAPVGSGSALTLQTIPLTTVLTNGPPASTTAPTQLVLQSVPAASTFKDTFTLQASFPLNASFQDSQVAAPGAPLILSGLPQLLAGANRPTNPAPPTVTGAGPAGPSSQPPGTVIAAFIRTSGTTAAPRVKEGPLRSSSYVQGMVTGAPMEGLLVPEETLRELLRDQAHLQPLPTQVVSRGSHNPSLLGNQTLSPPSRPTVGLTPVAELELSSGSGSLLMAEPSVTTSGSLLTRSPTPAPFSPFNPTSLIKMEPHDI
Outline: as §1

[10] = molecular target: T6, ELK4 (Homo sapiens, UniProt P28324-2 1-405)
T6 sequence: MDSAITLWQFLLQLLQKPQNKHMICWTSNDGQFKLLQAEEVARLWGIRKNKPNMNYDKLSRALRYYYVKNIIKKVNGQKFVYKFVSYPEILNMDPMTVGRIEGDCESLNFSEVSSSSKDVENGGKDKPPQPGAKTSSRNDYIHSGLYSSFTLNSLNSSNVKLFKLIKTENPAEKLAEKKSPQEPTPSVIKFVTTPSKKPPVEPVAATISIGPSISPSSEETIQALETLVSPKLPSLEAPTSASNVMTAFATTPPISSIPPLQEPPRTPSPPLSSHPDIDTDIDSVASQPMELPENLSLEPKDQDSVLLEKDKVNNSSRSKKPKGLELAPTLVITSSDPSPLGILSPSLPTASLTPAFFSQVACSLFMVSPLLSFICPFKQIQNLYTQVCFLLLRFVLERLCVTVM
Outline: as §1

[11] = molecular target: T7, ETV2 (Homo sapiens, UniProt O00321 1-342)
T7 sequence: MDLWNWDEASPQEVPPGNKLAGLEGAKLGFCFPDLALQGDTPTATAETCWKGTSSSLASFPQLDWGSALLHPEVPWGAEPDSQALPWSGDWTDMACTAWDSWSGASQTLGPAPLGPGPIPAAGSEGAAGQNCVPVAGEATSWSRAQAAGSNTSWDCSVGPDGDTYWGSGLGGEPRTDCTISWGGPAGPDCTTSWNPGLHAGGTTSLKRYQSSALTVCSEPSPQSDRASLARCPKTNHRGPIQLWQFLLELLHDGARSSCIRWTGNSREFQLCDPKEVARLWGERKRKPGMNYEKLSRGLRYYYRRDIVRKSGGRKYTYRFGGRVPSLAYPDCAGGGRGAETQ
Outline: as §1

[12] = molecular target: ETV1 (Homo sapiens, UniProt P50549 1-477)
Chain of ETV1 (P50549 whole entry): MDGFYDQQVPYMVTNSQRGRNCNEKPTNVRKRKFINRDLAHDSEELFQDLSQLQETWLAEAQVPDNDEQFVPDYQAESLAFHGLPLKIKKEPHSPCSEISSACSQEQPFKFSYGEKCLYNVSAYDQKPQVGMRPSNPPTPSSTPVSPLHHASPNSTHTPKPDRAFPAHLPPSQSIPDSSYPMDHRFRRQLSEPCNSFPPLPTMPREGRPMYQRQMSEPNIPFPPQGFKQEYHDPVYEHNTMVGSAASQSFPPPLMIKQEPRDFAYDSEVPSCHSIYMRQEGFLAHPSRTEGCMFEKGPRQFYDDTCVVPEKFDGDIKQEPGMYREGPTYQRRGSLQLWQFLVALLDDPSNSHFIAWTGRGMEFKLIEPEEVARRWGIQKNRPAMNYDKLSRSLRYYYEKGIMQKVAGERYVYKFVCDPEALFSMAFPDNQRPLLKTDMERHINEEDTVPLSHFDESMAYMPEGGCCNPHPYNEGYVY
Outline: as §1

[13] = molecular target: T8, ERF (Homo sapiens, UniProt P50548 1-548)
T8 sequence: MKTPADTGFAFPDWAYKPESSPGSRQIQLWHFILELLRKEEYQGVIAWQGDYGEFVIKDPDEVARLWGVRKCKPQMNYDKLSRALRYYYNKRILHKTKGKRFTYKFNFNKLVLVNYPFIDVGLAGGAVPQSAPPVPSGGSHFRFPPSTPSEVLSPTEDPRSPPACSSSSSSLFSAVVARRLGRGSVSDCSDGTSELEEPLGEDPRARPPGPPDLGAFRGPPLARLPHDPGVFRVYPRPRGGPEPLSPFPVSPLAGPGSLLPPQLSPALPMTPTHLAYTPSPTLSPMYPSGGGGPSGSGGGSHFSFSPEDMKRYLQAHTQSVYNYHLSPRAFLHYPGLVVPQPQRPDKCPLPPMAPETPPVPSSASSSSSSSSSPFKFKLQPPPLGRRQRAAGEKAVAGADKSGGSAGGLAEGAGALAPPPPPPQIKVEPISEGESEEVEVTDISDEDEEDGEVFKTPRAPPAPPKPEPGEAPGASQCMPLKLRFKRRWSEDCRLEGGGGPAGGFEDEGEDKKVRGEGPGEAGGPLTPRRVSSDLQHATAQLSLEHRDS
Outline: as §1

[14] = molecular target: T9, ETS2 (Homo sapiens, UniProt P15036 1-469)
T9 sequence: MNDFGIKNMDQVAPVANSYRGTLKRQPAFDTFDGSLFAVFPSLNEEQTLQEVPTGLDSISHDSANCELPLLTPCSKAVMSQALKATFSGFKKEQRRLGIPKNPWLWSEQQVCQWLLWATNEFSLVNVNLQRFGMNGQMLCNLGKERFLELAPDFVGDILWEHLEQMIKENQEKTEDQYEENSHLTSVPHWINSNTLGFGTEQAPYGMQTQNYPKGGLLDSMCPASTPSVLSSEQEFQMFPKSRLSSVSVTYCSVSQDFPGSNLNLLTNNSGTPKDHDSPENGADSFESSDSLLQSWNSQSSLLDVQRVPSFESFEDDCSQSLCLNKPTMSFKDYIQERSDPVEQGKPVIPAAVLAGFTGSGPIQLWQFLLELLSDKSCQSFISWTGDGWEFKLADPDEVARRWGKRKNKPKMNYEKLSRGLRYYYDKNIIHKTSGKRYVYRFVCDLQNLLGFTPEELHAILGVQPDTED
Outline: as §1

[15] = molecular target: T10, SPDEF (Homo sapiens, UniProt O95238 1-335)
T10 sequence: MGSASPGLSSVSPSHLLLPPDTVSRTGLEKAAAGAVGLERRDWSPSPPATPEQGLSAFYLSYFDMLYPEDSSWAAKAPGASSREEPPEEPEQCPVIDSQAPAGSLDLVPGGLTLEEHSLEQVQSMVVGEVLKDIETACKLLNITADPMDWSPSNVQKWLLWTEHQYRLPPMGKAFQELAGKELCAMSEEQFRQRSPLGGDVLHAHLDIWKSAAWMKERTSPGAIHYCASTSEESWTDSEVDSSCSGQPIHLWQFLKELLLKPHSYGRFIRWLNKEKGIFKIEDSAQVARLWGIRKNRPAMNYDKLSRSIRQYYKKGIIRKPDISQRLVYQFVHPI
Outline: as §1

[16] = molecular target: T11, ETV7 (Homo sapiens, UniProt Q9Y603 1-341)
T11 sequence: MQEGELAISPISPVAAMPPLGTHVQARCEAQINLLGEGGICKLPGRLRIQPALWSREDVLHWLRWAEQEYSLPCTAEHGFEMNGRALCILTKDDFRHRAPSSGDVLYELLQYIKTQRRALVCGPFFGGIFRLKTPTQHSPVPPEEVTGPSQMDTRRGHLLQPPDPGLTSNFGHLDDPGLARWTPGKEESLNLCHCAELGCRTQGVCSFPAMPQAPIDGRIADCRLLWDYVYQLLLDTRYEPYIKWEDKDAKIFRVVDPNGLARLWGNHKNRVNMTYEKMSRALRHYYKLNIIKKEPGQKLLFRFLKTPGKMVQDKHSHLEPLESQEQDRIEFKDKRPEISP
Outline: as §1

[17] = molecular target: ETV6 (Homo sapiens, UniProt P41212 1-452)
Chain of ETV6 (P41212 whole entry): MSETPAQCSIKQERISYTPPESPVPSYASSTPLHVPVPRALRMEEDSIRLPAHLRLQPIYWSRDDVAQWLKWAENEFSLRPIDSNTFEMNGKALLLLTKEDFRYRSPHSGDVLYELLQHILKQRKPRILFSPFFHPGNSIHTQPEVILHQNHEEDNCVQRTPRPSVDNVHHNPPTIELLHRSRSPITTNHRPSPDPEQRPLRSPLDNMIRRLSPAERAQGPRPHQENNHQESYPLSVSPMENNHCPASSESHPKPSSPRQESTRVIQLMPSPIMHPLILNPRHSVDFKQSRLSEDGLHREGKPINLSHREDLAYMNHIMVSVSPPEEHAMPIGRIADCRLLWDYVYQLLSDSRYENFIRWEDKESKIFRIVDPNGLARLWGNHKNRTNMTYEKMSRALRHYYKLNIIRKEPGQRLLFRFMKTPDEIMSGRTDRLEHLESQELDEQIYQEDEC
Outline: as §1

## CATACA
[1]
  binding signal: 1.04 fold enrichment (6-mer frequency, TF over GST control)
[2]
  binding signal: 1.08 fold enrichment (6-mer frequency, TF over GST control)
[3]
  binding signal: 1.07 fold enrichment (6-mer frequency, TF over GST control)
[4]
  binding signal: 1.06 fold enrichment (6-mer frequency, TF over GST control)
[5]
  binding signal: 1.03 fold enrichment (6-mer frequency, TF over GST control)
[6]
  binding signal: 1.08 fold enrichment (6-mer frequency, TF over GST control)
[7]
  binding signal: 1.07 fold enrichment (6-mer frequency, TF over GST control)
[8]
  binding signal: 1.05 fold enrichment (6-mer frequency, TF over GST control)
[9]
  binding signal: 1.15 fold enrichment (6-mer frequency, TF over GST control)
[10]
  binding signal: 1.06 fold enrichment (6-mer frequency, TF over GST control)
[11]
  binding signal: 1.1 fold enrichment (6-mer frequency, TF over GST control)
[12]
  binding signal: 1.02 fold enrichment (6-mer frequency, TF over GST control)
[13]
  binding signal: 1.15 fold enrichment (6-mer frequency, TF over GST control)
[14]
  binding signal: 1.06 fold enrichment (6-mer frequency, TF over GST control)
[15]
  binding signal: 1.05 fold enrichment (6-mer frequency, TF over GST control)
[16]
  binding signal: 1.1 fold enrichment (6-mer frequency, TF over GST control)
[17]
  binding signal: 1.01 fold enrichment (6-mer frequency, TF over GST control)
